# A number with no mark means an inactive call. Active and inactive are the calls of the source.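 The calls were made as follows: active = inhibition above the hit cutoff set in the earlier primary screen (cut at about 27% in these data); inactive = the rest.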
# Molecular target: Protein phosphatase methylesterase 1 (Homo sapiens) (UniProt Q9Y570)
# Experiment: human PME-1 methylesterase inhibition confirmation – biochemical, fluorescence polarization, FP-Rh probe, triplicate (AID 2171);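 also: 0% = enzyme with DMSO and 100% = wells lacking PME-1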
# Settings: recombinant PME-1, FP-Rh probe fluorescence polarization; at 5.9 µM; hits give high values
# Sequence of Protein phosphatase methylesterase 1 (Homo sapiens) (Q9Y570 whole entry, looked up): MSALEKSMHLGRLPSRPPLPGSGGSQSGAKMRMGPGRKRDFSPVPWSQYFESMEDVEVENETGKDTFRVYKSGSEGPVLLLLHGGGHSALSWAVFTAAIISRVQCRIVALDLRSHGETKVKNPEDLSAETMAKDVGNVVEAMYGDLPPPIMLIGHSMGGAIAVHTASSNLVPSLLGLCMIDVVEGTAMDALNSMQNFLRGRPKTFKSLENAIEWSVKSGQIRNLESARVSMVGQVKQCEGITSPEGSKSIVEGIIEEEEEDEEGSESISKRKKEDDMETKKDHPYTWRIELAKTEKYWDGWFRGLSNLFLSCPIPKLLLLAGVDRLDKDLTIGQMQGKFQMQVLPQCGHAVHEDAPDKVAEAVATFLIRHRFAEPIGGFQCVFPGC
row,Structure (SMILES),inhibition
1,O=Nc1c(O)c2ccccc2c2ccccc12,65.8% (active)
2,Cc1nc2ccccc2nc1N/N=C/c1ccc(O)cc1O,36.4% (active)
3,Fc1cc(F)c2nc(Nc3nc4cc5c(cc4s3)OCO5)sc2c1,29.5% (active)
4,O=C1/C(=C/Nc2ccc3c(c2)OCO3)CCc2ccccc21,19.5%
5,Cc1ccc(NC(=O)COC(=O)c2cccc3c2C(=O)c2ccccc2C3=O)c(C)c1,91.2% (active)
6,Cc1ccc(C)c(NC(=O)COC(=O)c2cccc3c2C(=O)c2ccccc2C3=O)c1,92.7% (active)
7,COc1ccc(-c2nc(NC(=O)c3[nH]c(C)c(C(C)=O)c3C)sc2C)cc1,55% (active)
8,CCc1ccc(CNc2ccc(O)cc2)cc1,7.5%
9,Cc1[nH]c2ccccc2c1/C=N/Nc1nc(Nc2ccccc2)nc(N2CCOCC2)n1,34.2% (active)
10,CN(C)c1ccc(CNC(=O)CN(C)S(=O)(=O)c2cccc3cccnc23)cc1,32.8% (active)
11,Nc1c(N=Nc2ccccc2F)c(=O)[nH]n1-c1ccccc1,30.1% (active)
12,CC(=O)Nc1ccc(Nc2nc(C)c([N+](=O)[O-])c(Nc3ccccc3)n2)cc1,19.7%
13,CCOC(=O)C1CCCN(C(=O)C2c3ccccc3Oc3ccccc32)C1 (stereo not given),16%
14,CCOc1cc(N(CC)CC)ccc1/C=C(/C#N)c1nc2ccccc2[nH]1,8.91%
15,COc1ccc(N/N=C(\C=N\O)C(=O)c2ccc(OC)cc2)cc1,58.9% (active)
16,COc1cc(/C=N/Nc2nc(-c3ccc(S(=O)(=O)N(C)C)cc3)cs2)ccc1O,19.7%
17,Cc1ccc(C(=O)COC(=O)c2cccc(NC(=O)c3ccc([N+](=O)[O-])cc3[N+](=O)[O-])c2)cc1,-3.98%
18,COc1ccc(C)cc1NC(=O)NNC(=O)c1cc2ccccc2cc1O,16.4%
19,CC(C)N(C(=O)Nc1ccc2nsnc2c1)C(C)C,20.8%
20,O=C(Nc1cccc(C(F)(F)F)c1)c1ccc2nc(-c3ccco3)c(-c3ccco3)nc2c1,-3.36%

row,Structure (SMILES),inhibition
1,COc1ccc(-c2cc(-c3ccc(Cl)cc3)n[nH]2)c(O)c1,16.9%
2,COc1ccc(/C=c2\s/c(=C/C(=O)c3ccc(C)cc3)[nH]c2=O)c(OC)c1,18.9%
3,COC(=O)c1ccc(Sc2ccccc2NS(=O)(=O)c2ccc(C)cc2)nc1,25.9%
4,CC(=O)c1cc(O)c2ccccc2c1O,22.5%
5,COc1ccc(NS(=O)(=O)c2ccc(N/N=C(\C)c3ccncc3)c([N+](=O)[O-])c2)cc1,26.3% (active)
6,CCCN(CCC)CCCNC(=O)c1cn(CC)c2ccc(S(=O)(=O)N(C)C3CCCCC3)cc2c1=O,50.9% (active)
7,COc1ccccc1C(=O)NC(=S)Nc1cccc2cc(O)ccc12,17%
8,COc1ccc(-c2cc(-c3c(O)c(OC)c4occc4c3OC)[nH]n2)cc1OC,12.9%
9,Cc1ccc(NS(=O)(=O)c2ccc3c(c2)C(=O)c2ccccc2C3=O)c(C)c1,24.5%
10,O=C(CNc1cccc2ccccc12)N/N=C/c1cccc(Oc2ccccc2)c1,31.1% (active)
11,Cc1oc(-c2ccc3ccccc3c2)nc1CN(C)C(C)c1ccncn1 (stereo not given),4.93%
12,O=C1c2cccc3c([N+](=O)[O-])ccc(c23)C(=O)N1c1ccc(Cl)cn1,34.9% (active)
13,Cc1csc(NC(=O)c2sc3nc(-c4cccs4)ccc3c2N)n1,42.6% (active)
14,CCOC(=O)N1CC=C2C(C#N)=C(N)C(C#N)(C#N)[C@H](c3ccc(OC(C)C)c(OCC)c3)[C@H]2C1,41.6% (active)
15,O=C1C=C(N2CCOCC2)c2ccccc2C1=O,41% (active)
16,CCCOc1ccc(C2Nc3cccc4cccc(c34)N2)cc1,38.3% (active)
17,COc1cccc(CNC(=O)CCCc2cn(C)c3ccccc23)c1,6.78%
18,CC(C)(C)c1cc(C(=O)N/N=C/c2ccc(-c3ccccc3[N+](=O)[O-])o2)n[nH]1,1.81%
19,O=C1C=C(N2CCCCC2)c2ccccc2C1=O,43% (active)
20,CCOc1ccc(C(=O)NC(C)CCc2ccccc2)cc1 (stereo not given),-6.46%
